Where “and” joins values, the source holds several entries; their conditions need not be identical. Identical values can stand only once. Hit rate of the full screen: of about 5,500 compounds, about 2,000 (36%) were called active. Inconclusive results (about 18%) are left out. No stated cut-off is given here; in the data, active means normalized growth mostly below about 0.91 (no sharp cut-off); inconclusive means no clear call, values can overlap the other calls; inactive means mostly above about 0.92. The list shows a part of the results.
Assay: chemical genetic growth profiling, strain panel (AID 1159580);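 further: tested at 20 µM; growth read once vehicle control cultures reached saturation at 30 °C; 1 = growth at the plate median or of vehicle wells; lower values mean less growth of the strain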
Conditions: growth OD

Measured: normalized growth

O=C(O)C1CCCNC1 (stereo unspecified)
inactive: S. cerevisiae deletion strains, locus YJR075W, strain HOC1, hits give low values 1.01 | S. cerevisiae deletion strains, locus YKL009W, strain mrt4, hits give low values 1.02 | S. cerevisiae deletion strains, locus YKL068W, hits give low values 1.01 | S. cerevisiae deletion strains, locus YKL085W, strain MDH1 (second series), hits give low values 1.01 | S. cerevisiae deletion strains, locus YKL085W, strain MDH1, hits give low values 1.01 | S. cerevisiae deletion strains, locus YKL160W, strain elf1, hits give low values 1.01 | S. cerevisiae deletion strains, locus YKL190W, strain CNB1, hits give low values 1.01 | S. cerevisiae deletion strains, locus YKR001C, strain vps1, hits give low values 1.01 | S. cerevisiae deletion strains, locus YKR026C, strain gcn3, hits give low values 1.03 | S. cerevisiae deletion strains, locus YKR091W, strain srl3, hits give low values 1.01 | S. cerevisiae deletion strains, locus YLL001W, strain dnm1, hits give low values 1.04 | S. cerevisiae deletion strains, locus YLL026W, hits give low values 1.01 | S. cerevisiae deletion strains, locus YLL041C, strain sdh2, hits give low values 1.02 | S. cerevisiae deletion strains, locus YLR027C, strain aat2, hits give low values 1.02 | S. cerevisiae deletion strains, locus YLR039C, strain RIC1, hits give low values 1.01 | S. cerevisiae deletion strains, locus YLR058C, strain SHM2, hits give low values 1.01 | S. cerevisiae deletion strains, locus YLR102C, strain apc9, hits give low values 1.01 | S. cerevisiae deletion strains, locus YLR113W, strain HOG1, hits give low values 1.05 | S. cerevisiae deletion strains, locus YLR221C, strain rsa3, hits give low values 1.01 | S. cerevisiae deletion strains, locus YLR258W, strain gsy2, hits give low values 1.02 | S. cerevisiae deletion strains, locus YLR262C, strain YPT6 (second series), hits give low values 1.01 | S. cerevisiae deletion strains, locus YLR262C, strain YPT6, hits give low values 1.05 | S. cerevisiae deletion strains, locus YLR268W, strain sec22, hits give low values 1.04 | S. cerevisiae deletion strains, locus YLR320W, strain mms22, hits give low values 1.02 | S. cerevisiae deletion strains, locus YLR330W, strain CHS5, hits give low values 1 | S. cerevisiae deletion strains, locus YLR342W, strain FKS1 (second series), hits give low values 0.997 | S. cerevisiae deletion strains, locus YLR342W, strain FKS1, hits give low values 1.01 | S. cerevisiae deletion strains, locus YLR357W, strain rsc2, hits give low values 1.03 | S. cerevisiae deletion strains, locus YLR370C, strain arc18, hits give low values 1.02 | S. cerevisiae deletion strains, locus YLR371W, strain rom2, hits give low values 1.03 | S. cerevisiae deletion strains, locus YLR384C, strain iki3, hits give low values 1.01 | S. cerevisiae deletion strains, locus YLR418C, strain cdc73, hits give low values 1.05 | S. cerevisiae deletion strains, locus YML016C, strain PPZ1, hits give low values 1.01 | S. cerevisiae deletion strains, locus YML032C, strain rad52, hits give low values 1.04 | S. cerevisiae deletion strains, locus YML120C, strain ndi1, hits give low values 1.01 | S. cerevisiae deletion strains, locus YML124C, strain tub3, hits give low values 1.01 | S. cerevisiae deletion strains, locus YMR058W, strain fet3, hits give low values 1.02 | S. cerevisiae deletion strains, locus YMR078C, strain ctf18, hits give low values 1.03 | S. cerevisiae deletion strains, locus YMR125W, strain sto1, hits give low values 1.02 | S. cerevisiae deletion strains, locus YMR129W, hits give low values 1.03 | S. cerevisiae deletion strains, locus YMR205C, strain PFK2, hits give low values 1.02 | S. cerevisiae deletion strains, locus YMR223W, strain ubp8, hits give low values 1.02 | S. cerevisiae deletion strains, locus YMR231W, strain pep5, hits give low values 1.01 | S. cerevisiae deletion strains, locus YMR263W, strain SAP30, hits give low values 1.01 | S. cerevisiae deletion strains, locus YMR307W, strain GAS1, hits give low values 0.992 and 0.991 | S. cerevisiae deletion strains, locus YNL067W, strain RPL9B, hits give low values 1.01 | S. cerevisiae deletion strains, locus YNL071W, strain lat1, hits give low values 1.02 | S. cerevisiae deletion strains, locus YNL128W, strain TEP1, hits give low values 1.02 and 0.999 | S. cerevisiae deletion strains, locus YNL153C, strain GIM3, hits give low values 1.01 and 1.02 | S. cerevisiae deletion strains, locus YNL175C, strain NOP13, hits give low values 1.02 | S. cerevisiae deletion strains, locus YNL183C, strain NPR1, hits give low values 0.935 | S. cerevisiae deletion strains, locus YNL197C, strain WHI3, hits give low values 1.01 | S. cerevisiae deletion strains, locus YNL209W, strain ssb2, hits give low values 1.02 | S. cerevisiae deletion strains, locus YNL224C, strain SQS1, hits give low values 1.03 | S. cerevisiae deletion strains, locus YNL233W, strain BNI4, hits give low values 1.01 | S. cerevisiae deletion strains, locus YNL248C, strain rpa49, hits give low values 1 | S. cerevisiae deletion strains, locus YNL250W, strain rad50, hits give low values 1.02 | S. cerevisiae deletion strains, locus YNL271C, strain bni1, hits give low values 1.02 | S. cerevisiae deletion strains, locus YNL298W, strain CLA4, hits give low values 1.02 | S. cerevisiae deletion strains, locus YNL307C, strain MCK1, hits give low values 1.03 | S. cerevisiae deletion strains, locus YNL322C, strain KRE1 (second series), hits give low values 1.02 | S. cerevisiae deletion strains, locus YNL322C, strain KRE1, hits give low values 1.01 | S. cerevisiae deletion strains, locus YNR049C, strain mso1, hits give low values 1.02 | S. cerevisiae deletion strains, locus YNR052C, strain pop2, hits give low values 1.02 | S. cerevisiae deletion strains, locus YOL006C, strain TOP1, hits give low values 1.07 | S. cerevisiae deletion strains, locus YOL012C, strain htz1 1.27 | S. cerevisiae deletion strains, locus YOL147C, strain pex11, hits give low values 1.02 | S. cerevisiae deletion strains, locus YOR001W, strain rrp6, hits give low values 1.02 | S. cerevisiae deletion strains, locus YOR061W, strain CKA2, hits give low values 1.01 | S. cerevisiae deletion strains, locus YOR069W, strain VPS5, hits give low values 1 | S. cerevisiae deletion strains, locus YOR070C, strain gyp1, hits give low values 1.02 | S. cerevisiae deletion strains, locus YOR080W, strain dia2, hits give low values 1.02 | S. cerevisiae deletion strains, locus YOR083W, strain WHI5 (second series), hits give low values 1.02 | S. cerevisiae deletion strains, locus YOR083W, strain WHI5, hits give low values 1.01 | S. cerevisiae deletion strains, locus YOR106W, strain vam3, hits give low values 1.01 | S. cerevisiae deletion strains, locus YOR136W, strain idh2, hits give low values 1.02 | S. cerevisiae deletion strains, locus YOR144C, strain elg1, hits give low values 1.02 | S. cerevisiae deletion strains, locus YOR184W, strain ser1, hits give low values 1.04 | S. cerevisiae deletion strains, locus YOR231W, strain MKK1, hits give low values 0.999 | S. cerevisiae deletion strains, locus YOR265W, strain rbl2, hits give low values 1.02 | S. cerevisiae deletion strains, locus YOR270C, strain vph1, hits give low values 1.04 | S. cerevisiae deletion strains, locus YOR290C, strain snf2, hits give low values 1.02 | S. cerevisiae deletion strains, locus YOR316C, strain cot1, hits give low values 1.02 | S. cerevisiae deletion strains, locus YPL051W, strain arl3, hits give low values 1.02 | S. cerevisiae deletion strains, locus YPL055C, strain LGE1, hits give low values 1.03 | S. cerevisiae deletion strains, locus YPL078C, strain atp4, hits give low values 1.03 | S. cerevisiae deletion strains, locus YPL106C, strain sse1, hits give low values 1.01 | S. cerevisiae deletion strains, locus YPL240C, strain hsp82, hits give low values 1.03 | S. cerevisiae deletion strains, locus YPL241C, strain CIN2, hits give low values 1.01 and 1 | S. cerevisiae deletion strains, locus YPL256C, strain CLN2, hits give low values 0.983 | S. cerevisiae deletion strains, locus YPR119W, strain clb2, hits give low values 1.03 | S. cerevisiae deletion strains, locus YPR141C, strain kar3, hits give low values 1.02 | S. cerevisiae deletion strains, locus YPR163C, strain tif3, hits give low values 1.03 | S. cerevisiae deletion strains, locus YPR167C, strain met16, hits give low values 1.03 | S. cerevisiae deletion strains, strain wtn01, hits give low values 1.02 | S. cerevisiae strains, strain wild type, hits give low values 1.01

Reference: PubChem BioAssay AID1159580 (chemical genetic matrix, 2015)
